Reference: PubChem BioAssay (EPA / NIEHS)
Results filed as inconclusive are left out. Calls of active or inactive are those of the source. The calls were made as follows, unless noted: active = hit-call score of the fitted dose curve at least 0.9, where 1 is the maximum; inactive = score below 0.9.

Tests used:
[1] = biological target: Paired box protein Pax-6 (Homo sapiens) (UniProt P26367); assay: ATG_Pax6_CIS: Attagene CIS-FACTORIAL HepG2 Assay for human Paired Box 6 (PAX6) (AID 2282956); conditions: HepG2 CIS-FACTORIAL PAX6 reporter transcription, RNA readout; actives raise or lower the signal
Sequence of Paired box protein Pax-6 (Homo sapiens) (P26367 whole entry, looked up): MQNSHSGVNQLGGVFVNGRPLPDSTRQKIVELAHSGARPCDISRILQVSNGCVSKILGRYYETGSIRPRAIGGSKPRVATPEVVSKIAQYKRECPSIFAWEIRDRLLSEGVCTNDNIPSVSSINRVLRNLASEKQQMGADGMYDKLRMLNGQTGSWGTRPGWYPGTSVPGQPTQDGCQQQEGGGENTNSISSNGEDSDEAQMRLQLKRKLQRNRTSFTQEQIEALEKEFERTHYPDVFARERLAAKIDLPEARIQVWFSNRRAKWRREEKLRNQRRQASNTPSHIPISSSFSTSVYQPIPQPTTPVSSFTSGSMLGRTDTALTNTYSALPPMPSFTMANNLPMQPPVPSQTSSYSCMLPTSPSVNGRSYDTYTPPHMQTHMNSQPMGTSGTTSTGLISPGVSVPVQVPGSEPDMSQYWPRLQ
In short: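 After twenty-four hours of chemical exposure, transfected HepG2 cells are harvested for RNA. Cis-promoter reporter transcripts are amplified, fluorescently labelled and sized by capillary electrophoresis, with gain and loss of signal scored against DMSO.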

[2] = ATG_PXRE_CIS: Attagene CIS-FACTORIAL HepG2 Assay for human Pregnane X Receptor Element (PXRE) (AID 2282957); conditions: HepG2 Attagene CIS-FACTORIAL PXRE reporter, mRNA; actives raise or lower the signal
In short: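 HepG2 cells transiently transfected with cis-regulated multiple reporter transcription units; endogenous factor activity measured as reporter mRNA 24 h after dosing. RT-PCR, fluorescent primer extension, HpaI digestion, capillary electrophoresis; bidirectional fit versus DMSO baseline.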

[3] = ATG_PPRE_CIS: Attagene CIS-FACTORIAL HepG2 Assay for human Peroxisome Proliferator-activated Response Element (PPRE) (AID 2282958); conditions: HepG2 PPRE cis-element reporter, Attagene transcription factor profiling; actives raise or lower the signal
In short: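 HepG2, transient MRTU transfection (cis promoter elements, endogenous TFs). 24 h dosing. RNA → oligo(dT) RT → PCR → 6-FAM primer extension → HpaI digest → CE. Bidirectional fit vs DMSO.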

[4] = ATG_RORE_CIS: Attagene CIS-FACTORIAL HepG2 Assay for human RAR-related Orphan Receptor Element (RORE) (AID 2282959); conditions: HepG2 Attagene cis-factorial RORE reporter, mRNA; actives raise or lower the signal
In short: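 Transient MRTU transfection of human HepG2 liver cells (FuGene 6); 24 h compound exposure; TriZol RNA, oligo(dT) RT, PCR, FAM labeling, HpaI cut, CE fragment analysis. DMSO = negative control/baseline.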

[5] = ATG_Sox_CIS: Attagene CIS-FACTORIAL HepG2 Assay for human SRY-box transcription factor (SOX) (AID 2282960); conditions: HepG2 Attagene cis-factorial SOX reporter, mRNA; actives raise or lower the signal
In short: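 Endogenous factor activity in human liver HepG2 cells carrying transfected cis-regulated reporter units. RNA taken 24 h post-dose, reverse-transcribed, PCR-amplified and sized by capillary electrophoresis. Gain or loss of signal fitted relative to DMSO.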

[6] = biological target: Transcription factor Sp1 (Homo sapiens) (UniProt P08047); assay: ATG_Sp1_CIS: Attagene CIS-FACTORIAL HepG2 Assay for human Specificity Protein 1 (Sp1) (AID 2282961); conditions: HepG2 Sp1 cis-reporter transcription, actives raise or lower the signal
Sequence of Transcription factor Sp1 (Homo sapiens) (P08047 whole entry, looked up): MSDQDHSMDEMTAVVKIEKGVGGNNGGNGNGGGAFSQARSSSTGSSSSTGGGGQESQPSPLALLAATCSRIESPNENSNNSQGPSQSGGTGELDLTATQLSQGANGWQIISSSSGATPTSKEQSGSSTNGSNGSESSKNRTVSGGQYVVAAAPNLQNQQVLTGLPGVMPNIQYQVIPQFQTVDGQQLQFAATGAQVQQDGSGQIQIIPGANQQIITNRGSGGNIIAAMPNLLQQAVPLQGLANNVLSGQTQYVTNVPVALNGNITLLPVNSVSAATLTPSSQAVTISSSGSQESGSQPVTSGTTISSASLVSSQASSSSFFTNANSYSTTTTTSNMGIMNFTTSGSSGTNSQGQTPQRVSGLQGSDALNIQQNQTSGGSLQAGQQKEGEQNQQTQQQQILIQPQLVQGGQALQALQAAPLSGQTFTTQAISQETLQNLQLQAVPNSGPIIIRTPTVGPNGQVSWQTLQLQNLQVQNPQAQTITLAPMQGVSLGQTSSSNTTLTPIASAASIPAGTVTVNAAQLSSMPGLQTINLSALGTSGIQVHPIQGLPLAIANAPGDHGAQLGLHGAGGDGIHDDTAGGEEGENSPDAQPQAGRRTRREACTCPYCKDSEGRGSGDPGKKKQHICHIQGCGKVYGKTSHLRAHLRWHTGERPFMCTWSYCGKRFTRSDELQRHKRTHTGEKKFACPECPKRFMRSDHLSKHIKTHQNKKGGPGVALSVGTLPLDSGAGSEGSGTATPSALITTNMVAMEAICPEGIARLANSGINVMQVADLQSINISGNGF
In short: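 Transient MRTU-transfected HepG2, 24 h compound exposure. Total RNA → oligo(dT) RT → PCR of reporter → 6-FAM primer extension → HpaI digest → CE. Endpoint fitted both directions vs DMSO.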

[7] = biological target: Signal transducer and activator of transcription 3 (Homo sapiens) (UniProt P40763); assay: ATG_STAT3_CIS: Attagene CIS-FACTORIAL HepG2 Assay for human Signal Transducer and Activator of Transcription 3 (STAT3) (AID 2282963); conditions: HepG2, Attagene cis-factorial STAT3 reporter transcription; actives raise or lower the signal
Sequence of Signal transducer and activator of transcription 3 (Homo sapiens) (P40763 whole entry, looked up): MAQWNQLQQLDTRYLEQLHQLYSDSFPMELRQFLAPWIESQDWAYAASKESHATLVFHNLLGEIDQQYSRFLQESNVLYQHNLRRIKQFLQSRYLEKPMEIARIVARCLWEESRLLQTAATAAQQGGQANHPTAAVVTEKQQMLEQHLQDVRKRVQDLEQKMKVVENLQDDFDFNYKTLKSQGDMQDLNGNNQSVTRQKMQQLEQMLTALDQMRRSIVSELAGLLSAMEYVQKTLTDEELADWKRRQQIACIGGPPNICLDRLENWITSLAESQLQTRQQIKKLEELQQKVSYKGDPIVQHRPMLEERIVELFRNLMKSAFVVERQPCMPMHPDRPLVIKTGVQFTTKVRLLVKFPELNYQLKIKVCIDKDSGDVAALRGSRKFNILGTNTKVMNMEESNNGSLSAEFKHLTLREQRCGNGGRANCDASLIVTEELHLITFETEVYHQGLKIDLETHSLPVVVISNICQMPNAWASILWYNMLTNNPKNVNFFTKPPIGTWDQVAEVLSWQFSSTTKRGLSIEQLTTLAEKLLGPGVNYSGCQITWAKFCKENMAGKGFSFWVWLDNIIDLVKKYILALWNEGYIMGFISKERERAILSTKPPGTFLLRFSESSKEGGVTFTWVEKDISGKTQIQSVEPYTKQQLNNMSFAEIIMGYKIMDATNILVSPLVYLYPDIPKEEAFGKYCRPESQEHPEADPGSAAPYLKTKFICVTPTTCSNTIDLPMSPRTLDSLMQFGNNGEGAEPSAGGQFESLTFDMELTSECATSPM
In short: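 HepG2 cells transiently transfected with multiple cis-element-driven reporter units report endogenous transcription factor activity. After 24 h compound exposure, reporter mRNA is measured by RT-PCR, 6-FAM labelling, HpaI digestion and capillary electrophoresis. Fitted bidirectionally versus DMSO.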

[8] = ATG_TA_CIS: Attagene CIS-FACTORIAL HepG2 Assay for human TA Basal Promoter (AID 2282964); conditions: HepG2 Attagene CIS-factorial TA basal promoter reporter; actives raise or lower the signal
In short: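 Multiplexed mRNA reporter assay, HepG2, 24 h. Reporter cDNA amplified, 6-FAM primer-extended, HpaI-cut, CE-sized; DMSO = negative control and baseline.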

[9] = ATG_TCF_b_cat_CIS: Attagene CIS-FACTORIAL HepG2 Assay for human T-Cell-Factor with beta-catenin (TCF/b-cat) (AID 2282965); conditions: HepG2 TCF/beta-catenin cis-reporter transcription, actives raise or lower the signal
In short: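 Cells of the HepG2 line carry transiently transfected reporter units whose promoters respond to endogenous factors. Twenty-four hours post-dosing, reporter mRNA induction is measured by fluorescent RT-PCR and capillary electrophoresis, with DMSO as baseline.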

[10] = ATG_TAL_CIS: Attagene CIS-FACTORIAL HepG2 Assay for human TAL Basal Promoter (AID 2282966); conditions: HepG2 Attagene cis-factorial TAL promoter reporter; actives raise or lower the signal;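 also: background control endpoint measuring basal TAL promoter reporter mRNA not a specific factor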
In short: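 HepG2 cells were transiently transfected with promoter-driven multiplexed reporter units and dosed for 24 h. Reporter mRNA was measured by RT-PCR with capillary electrophoresis fluorescence; bidirectional fits used DMSO as baseline, serving as a background control.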

[11] = ATG_TGFb_CIS: Attagene CIS-FACTORIAL HepG2 Assay for human Transforming Growth Factor (TGF) (AID 2282967); conditions: HepG2 Attagene CIS TGFb reporter, mRNA transcription; actives raise or lower the signal
In short: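 Transcript-level reporter readout: HepG2 transfectants, 24 h exposure, RNA to cDNA, reporter-specific PCR, fluorescent primer extension, capillary sizing against ROX standards. Gain- or loss-of-signal relative to DMSO.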

[12] = ATG_VDRE_CIS: Attagene CIS-FACTORIAL HepG2 Assay for human Vitamin D Receptor Element (VDRE) (AID 2282968); conditions: HepG2 VDRE cis-reporter transcription, actives raise or lower the signal
In short: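 Transiently transfected HepG2 cells carrying cis-regulated reporter transcription units were exposed for 24 h. Reporter mRNA was measured by RT-PCR with fluorescent labelling and capillary electrophoresis, and fitted in both directions against DMSO.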

[13] = biological target: Estrogen receptor (Homo sapiens) (UniProt P03372); assay: ATG_ERa_TRANS: Attagene TRANS-FACTORIAL HepG2 Assay for human Estrogen Receptor alpha (ERa) (AID 2282970; active = hit-call score of the fitted dose curve at least 0.9, where 1 is the maximum); conditions: HepG2 Attagene TRANS ERa GAL4 reporter, mRNA
Sequence of Estrogen receptor (Homo sapiens) (P03372 whole entry, looked up, the tested form may be a part): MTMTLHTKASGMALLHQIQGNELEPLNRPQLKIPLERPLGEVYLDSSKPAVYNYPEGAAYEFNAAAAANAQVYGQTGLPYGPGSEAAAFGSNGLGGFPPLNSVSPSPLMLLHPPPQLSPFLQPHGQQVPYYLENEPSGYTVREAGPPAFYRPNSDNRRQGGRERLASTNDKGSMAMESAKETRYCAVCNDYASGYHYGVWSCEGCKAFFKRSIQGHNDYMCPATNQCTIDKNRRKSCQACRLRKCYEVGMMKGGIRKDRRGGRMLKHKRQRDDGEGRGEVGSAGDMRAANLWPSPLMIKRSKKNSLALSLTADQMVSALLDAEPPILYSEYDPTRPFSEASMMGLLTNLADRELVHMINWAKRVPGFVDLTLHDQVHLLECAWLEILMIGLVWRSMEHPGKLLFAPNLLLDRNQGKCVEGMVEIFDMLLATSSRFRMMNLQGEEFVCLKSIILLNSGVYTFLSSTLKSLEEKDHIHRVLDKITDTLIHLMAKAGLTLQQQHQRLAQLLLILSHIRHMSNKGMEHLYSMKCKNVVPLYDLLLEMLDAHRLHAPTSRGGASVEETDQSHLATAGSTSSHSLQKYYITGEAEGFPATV
In short: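 HepG2 cells transiently transfected with multiplexed GAL4-UAS reporter units; ERa activity read via exogenous chimeric NR-Gal4 protein. After 24 hour compound exposure, reporter mRNA measured by RT-PCR with 6-FAM labelling and capillary electrophoresis; gain-of-signal fitted relative to DMSO.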

[14] = biological target: Steroid hormone receptor ERR1 (Homo sapiens) (UniProt P11474); assay: ATG_ERRa_TRANS: Attagene TRANS-FACTORIAL HepG2 Assay for human Estrogen-Related Receptor alpha (ERRa) (AID 2282971; active = hit-call score of the fitted dose curve at least 0.9, where 1 is the maximum); conditions: HepG2 Attagene TRANS reporter, ERRa transactivation
Sequence of Steroid hormone receptor ERR1 (Homo sapiens) (P11474 whole entry, looked up, the tested form may be a part): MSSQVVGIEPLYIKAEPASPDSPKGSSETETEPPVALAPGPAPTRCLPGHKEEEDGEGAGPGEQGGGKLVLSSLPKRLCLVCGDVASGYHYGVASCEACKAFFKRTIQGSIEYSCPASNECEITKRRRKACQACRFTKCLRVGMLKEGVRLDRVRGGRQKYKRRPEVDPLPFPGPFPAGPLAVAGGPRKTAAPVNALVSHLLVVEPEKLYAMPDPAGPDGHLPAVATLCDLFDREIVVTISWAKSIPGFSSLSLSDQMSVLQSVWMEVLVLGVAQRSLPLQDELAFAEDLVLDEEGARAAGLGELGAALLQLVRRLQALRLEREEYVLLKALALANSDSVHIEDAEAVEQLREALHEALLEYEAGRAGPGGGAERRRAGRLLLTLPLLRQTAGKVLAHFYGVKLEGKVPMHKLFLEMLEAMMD
In short: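 HepG2 cells transiently transfected with multiplexed GAL4-UAS reporter units reading chimeric ERRa-Gal4 activity; 24 h compound exposure. Reporter mRNA measured by RT-PCR, 6-FAM labelling, HpaI digest and capillary electrophoresis; gain of signal fitted versus DMSO baseline.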

[15] = biological target: X-box-binding protein 1 (Homo sapiens) (UniProt P17861); assay: ATG_Xbp1_CIS: Attagene CIS-FACTORIAL HepG2 Assay for human X-box Binding Protein 1 (XBP1) (AID 2282972); conditions: HepG2 XBP1 cis-element reporter, Attagene multiplex; actives raise or lower the signal
Sequence of X-box-binding protein 1 (Homo sapiens) (P17861 whole entry, looked up): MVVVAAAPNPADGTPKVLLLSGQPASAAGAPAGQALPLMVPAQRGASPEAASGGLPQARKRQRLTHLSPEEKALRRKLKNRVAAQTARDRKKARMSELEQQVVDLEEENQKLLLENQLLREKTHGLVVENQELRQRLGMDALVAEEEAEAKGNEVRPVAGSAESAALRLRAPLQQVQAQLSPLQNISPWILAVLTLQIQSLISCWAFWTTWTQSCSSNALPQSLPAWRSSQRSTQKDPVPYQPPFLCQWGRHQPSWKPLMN
In short: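 After a 24-hour chemical exposure of HepG2 cells carrying cis-regulated reporters, reporter mRNA levels are assessed. Quantification uses RT-PCR, 6-FAM labelling and capillary electrophoresis. Gain- or loss-of-signal is fitted against DMSO.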

[16] = ATG_M_19_TRANS: Attagene TRANS-FACTORIAL HepG2 Assay for M19 Transcription Factor (Internal Marker) (AID 2282974; active = hit-call score of the fitted dose curve at least 0.9, where 1 is the maximum); conditions: HepG2 Attagene TRANS-FACTORIAL M19 internal marker reporter
In short: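 Fluorescence of 6-FAM-labelled reporter cDNA fragments, separated by capillary electrophoresis, served as the readout. These derived from HepG2 cells carrying transfected GAL4-UAS reporter units after 24 h dosing, with DMSO as negative control.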

[17] = biological target: Estrogen-related receptor gamma (Homo sapiens) (UniProt P62508); assay: ATG_ERRg_TRANS: Attagene TRANS-FACTORIAL HepG2 Assay for human Estrogen-Related Receptor gamma (ERRg) (AID 2282977; active = hit-call score of the fitted dose curve at least 0.9, where 1 is the maximum;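 also: hits increase reporter signal over DMSO so potencies reflect activators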); conditions: HepG2 Attagene TRANS reporter, ERRg transactivation
Sequence of Estrogen-related receptor gamma (Homo sapiens) (P62508 whole entry, looked up, the tested form may be a part): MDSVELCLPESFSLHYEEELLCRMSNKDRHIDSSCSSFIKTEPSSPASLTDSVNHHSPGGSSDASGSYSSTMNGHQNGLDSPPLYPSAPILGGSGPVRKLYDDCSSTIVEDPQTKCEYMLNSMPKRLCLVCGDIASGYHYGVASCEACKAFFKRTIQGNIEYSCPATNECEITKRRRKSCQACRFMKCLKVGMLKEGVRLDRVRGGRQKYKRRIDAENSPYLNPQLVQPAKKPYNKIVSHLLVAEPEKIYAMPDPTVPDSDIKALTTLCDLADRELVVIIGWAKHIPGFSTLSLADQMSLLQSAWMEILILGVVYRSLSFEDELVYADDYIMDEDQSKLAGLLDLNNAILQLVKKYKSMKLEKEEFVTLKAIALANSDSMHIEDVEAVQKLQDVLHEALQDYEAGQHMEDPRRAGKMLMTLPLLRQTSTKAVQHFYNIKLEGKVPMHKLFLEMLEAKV
In short: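 HepG2 cells transiently transfected with multiplexed GAL4-UAS reporter units driven by chimeric NR-Gal4 proteins; 24 h exposure. Reporter mRNA quantified by RT-PCR, fluorescent labelling, HpaI digestion and capillary electrophoresis; gain of signal vs DMSO.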

[18] = ATG_SREBP_CIS: Attagene CIS-FACTORIAL HepG2 Assay for human Sterol Regulatory Element Binding (SREBP) (AID 2282962); conditions: HepG2 Attagene cis-factorial SREBP reporter, mRNA; actives raise or lower the signal
In short: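 Twenty-four hours after chemical dosing of transfected HepG2 cultures, reporter RNA was converted to cDNA, amplified, end-labelled with 6-FAM and resolved by capillary electrophoresis. Responses were fitted relative to DMSO.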

[19] = ATG_GAL4_TRANS: Attagene TRANS-FACTORIAL HepG2 Assay for GAL4 (Internal Marker) (AID 2282976; active = hit-call score of the fitted dose curve at least 0.9, where 1 is the maximum); conditions: HepG2 Attagene TRANS GAL4 internal marker reporter
In short: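 HepG2 cells transiently transfected with multiplexed GAL4-UAS reporter constructs were dosed for 24 h. Reporter mRNA was measured by RT-PCR, 6-FAM primer extension, HpaI digestion and capillary electrophoresis, and gain of signal was fitted relative to DMSO.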

[20] = biological target: Glucocorticoid receptor (Homo sapiens) (UniProt P04150); assay: ATG_GR_TRANS: Attagene TRANS-FACTORIAL HepG2 Assay for human Glucocorticoid Receptor (GR) (AID 2282978; active = hit-call score of the fitted dose curve at least 0.9, where 1 is the maximum;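 also: activators score as hits since higher reporter transcript over DMSO is fitted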); conditions: HepG2 Attagene TRANS GR reporter, mRNA transcription
Sequence of Glucocorticoid receptor (Homo sapiens) (P04150 whole entry, looked up, the tested form may be a part): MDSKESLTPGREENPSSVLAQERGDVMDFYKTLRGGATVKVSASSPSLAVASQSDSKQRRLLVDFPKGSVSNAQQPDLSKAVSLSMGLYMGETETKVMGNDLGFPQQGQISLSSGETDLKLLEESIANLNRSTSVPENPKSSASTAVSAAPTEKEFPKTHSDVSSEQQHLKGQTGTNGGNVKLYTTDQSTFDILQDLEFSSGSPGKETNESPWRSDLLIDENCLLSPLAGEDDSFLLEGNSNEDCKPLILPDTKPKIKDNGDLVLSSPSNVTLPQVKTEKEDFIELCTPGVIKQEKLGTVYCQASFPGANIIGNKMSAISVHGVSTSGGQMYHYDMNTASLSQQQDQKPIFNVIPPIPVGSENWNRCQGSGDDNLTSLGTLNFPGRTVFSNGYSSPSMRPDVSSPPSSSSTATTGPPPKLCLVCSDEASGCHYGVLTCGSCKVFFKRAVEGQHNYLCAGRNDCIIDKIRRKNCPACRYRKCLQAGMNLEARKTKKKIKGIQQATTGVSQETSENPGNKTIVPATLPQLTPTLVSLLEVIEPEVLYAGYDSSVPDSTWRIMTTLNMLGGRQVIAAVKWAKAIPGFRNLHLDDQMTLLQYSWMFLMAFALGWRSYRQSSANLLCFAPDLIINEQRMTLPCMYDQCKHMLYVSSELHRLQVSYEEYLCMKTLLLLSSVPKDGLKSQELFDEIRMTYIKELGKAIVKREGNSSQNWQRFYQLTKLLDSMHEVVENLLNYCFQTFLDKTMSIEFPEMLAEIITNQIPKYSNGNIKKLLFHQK
In short: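 Fluorescent capillary-electrophoresis quantitation of reporter mRNA is the readout, taken 24 h after dosing human HepG2 cells carrying transiently transfected GAL4-UAS reporter units activated by chimeric NR-GAL4 fusions; activity scored as induction over DMSO.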

Measured: AC50

COc1cccc2c1C(=O)c1c(O)c3c(c(O)c1C2=O)C[C@@](O)(C(=O)CO)C[C@@H]3O[C@H]1C[C@H](N)[C@H](O)[C@H](C)O1
inactive: [1] | [2] | [3] | [4] | [5] | [6] | [7] | [8] | [10] | [11] | [13] | [14] | [16] | [17]
active: [9] 1.26 µM | [12] 0.318 µM | [15] 0.0821 µM

O=C(OCCCCCOC(=O)c1ccccc1)c1ccccc1
inactive: [1] | [2] | [3] | [4] | [5] | [6] | [18] | [7] | [8] | [9] | [10] | [11] | [13] | [15] | [16] | [19]

O=C(O)CCCCC(=O)O
active: [2] 55 µM
inactive: [1] | [3] | [4] | [5] | [6] | [18] | [7] | [8] | [9] | [10] | [11] | [12] | [15] | [16] | [20]

CNCc1cc(F)ccc1Oc1ccc(Cl)c(Cl)c1
inactive: [1] | [3] | [4] | [5] | [6] | [18] | [7] | [8] | [9] | [10] | [11] | [12] | [13] | [15] | [16]
active: [2] 7.83 µM

CC(=O)OC/C=C(\C)CCC=C(C)C
inactive: [1] | [3] | [4] | [5] | [6] | [7] | [8] | [9] | [10] | [11] | [13] | [15] | [16] | [20]
active: [2] 48.3 µM

Cc1ccccc1Cl
inactive: [1] | [2] | [3] | [4] | [5] | [6] | [7] | [8] | [9] | [10] | [11] | [12] | [13] | [15]

C=CCc1ccc(O)c(OC)c1
active: [9] 176 µM | [13] 41.4 µM
inactive: [1] | [2] | [4] | [5] | [6] | [18] | [7] | [8] | [10] | [11] | [15] | [16] | [17]

COc1cc(-c2nc(NC(=O)c3cc4cc(C)cc(C)c4n3CC(=O)O)sc2CCC2CCCCC2)c(OC)cc1Cl
active: [1] 14.2 µM | [4] 10.4 µM | [5] 100 µM | [6] 2.83 µM | [8] 10.3 µM | [9] 5.17 µM | [10] 100 µM | [11] 26 µM | [12] 7.46 µM | [15] 21.7 µM
inactive: [2] | [18] | [7] | [13] | [16] | [20]
